Source: publication PMC7862700, “An all-to-all approach to the identification of sequence-specific readers for epigenetic DNA modifications on cytosine”

Tests used:
Experiment in all cases: DAPPL (digital affinity profiling via proximity ligation, sequencing); 10 mM Tris-HCl pH 7.5, 50 mM NaCl, 1 mM DTT, 4% glycerol, room temperature, 30 min; GST-TFs on glutathione beads, 16-mer random dsDNA library, 0.1% formaldehyde crosslink after washing; high values mean tight binding
FLI1 = biological target: T1, FLI1 (Homo sapiens, UniProt Q01543 1-452); conditions: protein: recombinant; tags: N-terminal GST; dsDNA, one strand shown
T1 sequence: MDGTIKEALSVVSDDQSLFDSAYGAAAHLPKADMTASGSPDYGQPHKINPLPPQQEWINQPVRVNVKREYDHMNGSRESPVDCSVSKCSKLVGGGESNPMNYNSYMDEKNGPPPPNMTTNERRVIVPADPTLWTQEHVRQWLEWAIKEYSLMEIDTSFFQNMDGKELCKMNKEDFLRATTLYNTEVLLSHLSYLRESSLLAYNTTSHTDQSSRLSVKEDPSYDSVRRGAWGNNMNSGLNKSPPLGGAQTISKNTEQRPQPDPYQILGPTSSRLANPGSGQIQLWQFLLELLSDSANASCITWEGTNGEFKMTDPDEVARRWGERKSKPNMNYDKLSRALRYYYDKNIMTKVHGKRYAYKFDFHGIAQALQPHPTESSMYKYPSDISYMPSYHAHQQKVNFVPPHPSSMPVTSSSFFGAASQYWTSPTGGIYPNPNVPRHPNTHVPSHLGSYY
Procedure, shortened: (§1)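 The binding signal reported is, for every hexamer, its read frequency for a factor over its read frequency for the tag-only sample. Reads came from pools of yeast-expressed, GST-fused human transcription factors on glutathione beads, barcoded with DNA and mixed with that sample, which were incubated with 200 nmole of a random double-stranded 16-mer DNA library in Tris/NaCl/DTT/glycerol buffer at room temperature for 30 min. After washing, the pools were crosslinked with 0.1% formaldehyde, proximity-ligated with BsaI/T4 ligase for 1 h at 37 °C, PCR-amplified and sequenced on an Illumina NextSeq500.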

ELK1 = biological target: T2, ELK1 (Homo sapiens, UniProt P19419 1-428); conditions: protein: recombinant; tags: N-terminal GST; dsDNA, one strand shown
T2 sequence: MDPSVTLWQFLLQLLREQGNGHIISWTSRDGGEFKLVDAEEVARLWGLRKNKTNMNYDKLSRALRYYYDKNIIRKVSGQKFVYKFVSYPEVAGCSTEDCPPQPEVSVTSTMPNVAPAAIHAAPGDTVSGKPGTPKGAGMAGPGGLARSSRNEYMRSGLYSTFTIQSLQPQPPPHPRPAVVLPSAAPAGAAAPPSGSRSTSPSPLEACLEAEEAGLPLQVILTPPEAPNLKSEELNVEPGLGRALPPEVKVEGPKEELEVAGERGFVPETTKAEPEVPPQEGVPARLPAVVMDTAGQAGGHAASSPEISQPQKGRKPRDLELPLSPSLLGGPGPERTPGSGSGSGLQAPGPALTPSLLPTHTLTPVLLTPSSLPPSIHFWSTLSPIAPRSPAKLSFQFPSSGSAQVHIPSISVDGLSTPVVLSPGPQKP
Procedure, shortened: as §1

GABPA = biological target: T3, GABPA (Homo sapiens, UniProt Q06546 1-454); conditions: protein: recombinant; tags: N-terminal GST; dsDNA, one strand shown
T3 sequence: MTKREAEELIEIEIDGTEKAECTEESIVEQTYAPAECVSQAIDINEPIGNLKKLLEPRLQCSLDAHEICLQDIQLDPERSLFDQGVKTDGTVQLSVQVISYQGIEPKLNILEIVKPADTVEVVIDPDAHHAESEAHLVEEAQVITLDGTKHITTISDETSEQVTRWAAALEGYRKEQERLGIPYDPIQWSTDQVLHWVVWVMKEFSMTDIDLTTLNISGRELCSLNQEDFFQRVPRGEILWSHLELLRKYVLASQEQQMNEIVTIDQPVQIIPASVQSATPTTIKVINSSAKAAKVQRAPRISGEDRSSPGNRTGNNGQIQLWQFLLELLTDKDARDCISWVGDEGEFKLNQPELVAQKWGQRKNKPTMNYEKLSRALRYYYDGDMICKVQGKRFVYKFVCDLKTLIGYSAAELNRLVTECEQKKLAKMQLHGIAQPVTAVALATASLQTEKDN
Procedure, shortened: as §1

ERG = biological target: T4, ERG (Homo sapiens, UniProt P11308 1-479); conditions: protein: recombinant; tags: N-terminal GST; dsDNA, one strand shown
T4 sequence: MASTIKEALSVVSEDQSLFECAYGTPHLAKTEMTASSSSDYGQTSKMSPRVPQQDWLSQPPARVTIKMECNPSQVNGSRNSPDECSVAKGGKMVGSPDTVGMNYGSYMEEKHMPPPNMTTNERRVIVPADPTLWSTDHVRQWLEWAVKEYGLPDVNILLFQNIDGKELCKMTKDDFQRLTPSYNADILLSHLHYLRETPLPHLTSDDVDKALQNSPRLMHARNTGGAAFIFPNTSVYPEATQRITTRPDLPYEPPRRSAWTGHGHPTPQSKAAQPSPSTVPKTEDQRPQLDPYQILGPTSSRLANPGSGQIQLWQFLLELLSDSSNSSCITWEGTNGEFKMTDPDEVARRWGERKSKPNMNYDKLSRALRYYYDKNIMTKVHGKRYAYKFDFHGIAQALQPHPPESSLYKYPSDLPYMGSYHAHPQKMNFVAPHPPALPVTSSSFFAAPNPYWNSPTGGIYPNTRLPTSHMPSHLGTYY
Procedure, shortened: as §1

ELF1 = ELF1 (Homo sapiens, UniProt P32519 1-619); conditions: protein: recombinant; tags: N-terminal GST; dsDNA, one strand shown
Procedure, shortened: as §1

EHF = biological target: T5, EHF (Homo sapiens, UniProt Q9NZC4 1-300); conditions: protein: recombinant; tags: N-terminal GST; dsDNA, one strand shown
T5 sequence: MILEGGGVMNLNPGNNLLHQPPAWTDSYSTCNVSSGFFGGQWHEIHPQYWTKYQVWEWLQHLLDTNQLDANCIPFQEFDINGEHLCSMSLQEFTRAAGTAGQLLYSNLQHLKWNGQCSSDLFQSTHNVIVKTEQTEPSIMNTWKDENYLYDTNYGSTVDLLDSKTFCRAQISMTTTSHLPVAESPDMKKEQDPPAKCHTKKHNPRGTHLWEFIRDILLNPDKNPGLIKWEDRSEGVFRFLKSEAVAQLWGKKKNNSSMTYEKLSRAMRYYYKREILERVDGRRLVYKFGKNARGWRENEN
Procedure, shortened: as §1

SPI1 = SPI1 (Homo sapiens, UniProt P17947 1-270); conditions: protein: recombinant; tags: N-terminal GST; dsDNA, one strand shown
Procedure, shortened: as §1

SPIB = SPIB (Homo sapiens, UniProt Q01892 1-262); conditions: protein: recombinant; tags: N-terminal GST; dsDNA, one strand shown
Procedure, shortened: as §1

ELK3 = biological target: T6, ELK3 (Homo sapiens, UniProt P41970 1-407); conditions: protein: recombinant; tags: N-terminal GST; dsDNA, one strand shown
T6 sequence: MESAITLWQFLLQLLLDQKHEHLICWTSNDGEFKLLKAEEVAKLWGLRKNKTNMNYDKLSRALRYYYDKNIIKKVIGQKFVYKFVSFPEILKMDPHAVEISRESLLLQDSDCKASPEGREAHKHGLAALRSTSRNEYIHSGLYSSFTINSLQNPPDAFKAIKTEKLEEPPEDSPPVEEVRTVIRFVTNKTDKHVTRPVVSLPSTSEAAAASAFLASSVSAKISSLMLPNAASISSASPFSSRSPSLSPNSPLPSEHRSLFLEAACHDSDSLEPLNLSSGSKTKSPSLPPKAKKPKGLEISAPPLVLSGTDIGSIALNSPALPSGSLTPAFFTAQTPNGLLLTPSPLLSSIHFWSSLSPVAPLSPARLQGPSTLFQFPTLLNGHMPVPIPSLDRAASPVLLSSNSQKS
Procedure, shortened: as §1

FEV = biological target: T7, FEV (Homo sapiens, UniProt Q99581 1-238); conditions: protein: recombinant; tags: N-terminal GST; dsDNA, one strand shown
T7 sequence: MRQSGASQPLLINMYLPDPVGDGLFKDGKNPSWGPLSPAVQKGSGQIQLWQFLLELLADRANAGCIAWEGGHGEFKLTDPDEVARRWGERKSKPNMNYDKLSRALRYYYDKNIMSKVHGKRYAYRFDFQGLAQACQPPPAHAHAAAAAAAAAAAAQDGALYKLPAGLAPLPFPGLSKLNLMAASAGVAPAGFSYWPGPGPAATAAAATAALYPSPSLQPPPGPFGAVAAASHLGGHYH
Procedure, shortened: as §1

ETV5 = ETV5 (Homo sapiens, UniProt P41161 1-510); conditions: protein: recombinant; tags: N-terminal GST; dsDNA, one strand shown
Procedure, shortened: as §1

HSF1 = HSF1 (Homo sapiens, UniProt Q00613 1-529); conditions: protein: recombinant; tags: N-terminal GST; chain copies: 3; dsDNA, one strand shown
Procedure, shortened: as §1

SPIC = biological target: T8, SPIC (Homo sapiens, UniProt Q8N5J4 1-248); conditions: protein: recombinant; tags: N-terminal GST; dsDNA, one strand shown
T8 sequence: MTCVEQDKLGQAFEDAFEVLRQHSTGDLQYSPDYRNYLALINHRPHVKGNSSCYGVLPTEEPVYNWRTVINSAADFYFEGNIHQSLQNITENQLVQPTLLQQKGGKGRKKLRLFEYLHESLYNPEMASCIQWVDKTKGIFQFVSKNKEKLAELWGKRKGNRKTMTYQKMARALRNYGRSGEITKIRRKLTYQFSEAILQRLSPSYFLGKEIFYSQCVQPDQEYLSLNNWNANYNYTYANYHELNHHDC
Procedure, shortened: as §1

ELF4 = ELF4 (Homo sapiens, UniProt Q99607 1-663); conditions: protein: recombinant; tags: N-terminal GST; dsDNA, one strand shown
Procedure, shortened: as §1

ELK4 = biological target: T9, ELK4 (Homo sapiens, UniProt P28324-2 1-405); conditions: protein: recombinant; tags: N-terminal GST; dsDNA, one strand shown
T9 sequence: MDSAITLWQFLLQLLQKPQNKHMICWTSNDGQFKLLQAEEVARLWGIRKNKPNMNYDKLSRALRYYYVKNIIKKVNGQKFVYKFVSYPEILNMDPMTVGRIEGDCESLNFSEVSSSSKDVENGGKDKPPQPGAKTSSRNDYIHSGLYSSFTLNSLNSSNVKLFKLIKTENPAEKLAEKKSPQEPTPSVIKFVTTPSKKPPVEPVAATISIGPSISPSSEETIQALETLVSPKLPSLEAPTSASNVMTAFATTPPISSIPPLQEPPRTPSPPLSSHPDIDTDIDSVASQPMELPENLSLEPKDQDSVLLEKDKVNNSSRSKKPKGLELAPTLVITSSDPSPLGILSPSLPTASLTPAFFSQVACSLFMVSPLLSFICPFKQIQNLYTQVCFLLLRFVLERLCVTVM
Procedure, shortened: as §1

ETV2 = biological target: T10, ETV2 (Homo sapiens, UniProt O00321 1-342); conditions: protein: recombinant; tags: N-terminal GST; dsDNA, one strand shown
T10 sequence: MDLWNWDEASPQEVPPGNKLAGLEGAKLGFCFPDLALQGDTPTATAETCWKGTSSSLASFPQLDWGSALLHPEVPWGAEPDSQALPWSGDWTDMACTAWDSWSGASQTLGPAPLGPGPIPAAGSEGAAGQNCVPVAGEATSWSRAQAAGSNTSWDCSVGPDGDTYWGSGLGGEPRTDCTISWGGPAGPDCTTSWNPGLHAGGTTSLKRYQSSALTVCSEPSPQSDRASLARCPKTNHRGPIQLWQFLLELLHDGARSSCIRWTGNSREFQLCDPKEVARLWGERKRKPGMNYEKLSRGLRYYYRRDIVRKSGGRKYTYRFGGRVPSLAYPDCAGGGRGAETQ
Procedure, shortened: as §1

ELF3 = biological target: T11, ELF3 (Homo sapiens, UniProt P78545 1-371); conditions: protein: recombinant; tags: N-terminal GST; dsDNA, one strand shown
T11 sequence: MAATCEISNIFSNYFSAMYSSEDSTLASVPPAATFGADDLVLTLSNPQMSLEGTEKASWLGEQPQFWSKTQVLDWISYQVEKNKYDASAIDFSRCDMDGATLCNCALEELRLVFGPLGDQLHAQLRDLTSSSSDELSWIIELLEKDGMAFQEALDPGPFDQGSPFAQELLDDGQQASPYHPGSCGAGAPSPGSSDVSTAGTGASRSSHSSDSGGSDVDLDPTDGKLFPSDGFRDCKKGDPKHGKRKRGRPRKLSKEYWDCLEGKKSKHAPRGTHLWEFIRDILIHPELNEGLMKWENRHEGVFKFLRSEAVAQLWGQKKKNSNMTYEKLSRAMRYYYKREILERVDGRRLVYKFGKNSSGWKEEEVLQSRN
Procedure, shortened: as §1

CRX = CRX (Homo sapiens, UniProt O43186 1-299); conditions: protein: recombinant; tags: N-terminal GST; dsDNA, one strand shown
Procedure, shortened: as §1

ETV1 = ETV1 (Homo sapiens, UniProt P50549 1-477); conditions: protein: recombinant; tags: N-terminal GST; dsDNA, one strand shown
Procedure, shortened: as §1

Sequence of ETV1 (P50549 whole entry): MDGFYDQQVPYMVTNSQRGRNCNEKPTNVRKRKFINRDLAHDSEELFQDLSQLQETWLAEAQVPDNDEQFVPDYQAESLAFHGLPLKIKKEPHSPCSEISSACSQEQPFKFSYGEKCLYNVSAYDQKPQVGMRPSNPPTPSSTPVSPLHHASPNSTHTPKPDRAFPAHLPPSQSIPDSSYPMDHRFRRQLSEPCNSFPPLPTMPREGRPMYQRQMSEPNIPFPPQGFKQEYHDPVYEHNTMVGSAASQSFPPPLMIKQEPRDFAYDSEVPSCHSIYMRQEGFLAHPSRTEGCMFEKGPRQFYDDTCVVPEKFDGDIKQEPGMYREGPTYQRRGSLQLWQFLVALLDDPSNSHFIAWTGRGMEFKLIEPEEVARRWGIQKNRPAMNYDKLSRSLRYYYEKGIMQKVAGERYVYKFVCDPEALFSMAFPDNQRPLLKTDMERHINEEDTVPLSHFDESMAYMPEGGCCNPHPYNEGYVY
Sequence of SPIB (Q01892 whole entry): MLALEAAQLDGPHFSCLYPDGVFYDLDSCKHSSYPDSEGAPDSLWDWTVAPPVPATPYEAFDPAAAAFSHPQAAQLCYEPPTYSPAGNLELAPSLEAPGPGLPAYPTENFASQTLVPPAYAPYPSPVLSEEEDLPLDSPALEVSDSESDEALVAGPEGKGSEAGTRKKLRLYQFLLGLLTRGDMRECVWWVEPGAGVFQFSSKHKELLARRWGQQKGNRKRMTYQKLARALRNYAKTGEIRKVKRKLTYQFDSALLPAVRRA
Sequence of ELF4 (Q99607 whole entry): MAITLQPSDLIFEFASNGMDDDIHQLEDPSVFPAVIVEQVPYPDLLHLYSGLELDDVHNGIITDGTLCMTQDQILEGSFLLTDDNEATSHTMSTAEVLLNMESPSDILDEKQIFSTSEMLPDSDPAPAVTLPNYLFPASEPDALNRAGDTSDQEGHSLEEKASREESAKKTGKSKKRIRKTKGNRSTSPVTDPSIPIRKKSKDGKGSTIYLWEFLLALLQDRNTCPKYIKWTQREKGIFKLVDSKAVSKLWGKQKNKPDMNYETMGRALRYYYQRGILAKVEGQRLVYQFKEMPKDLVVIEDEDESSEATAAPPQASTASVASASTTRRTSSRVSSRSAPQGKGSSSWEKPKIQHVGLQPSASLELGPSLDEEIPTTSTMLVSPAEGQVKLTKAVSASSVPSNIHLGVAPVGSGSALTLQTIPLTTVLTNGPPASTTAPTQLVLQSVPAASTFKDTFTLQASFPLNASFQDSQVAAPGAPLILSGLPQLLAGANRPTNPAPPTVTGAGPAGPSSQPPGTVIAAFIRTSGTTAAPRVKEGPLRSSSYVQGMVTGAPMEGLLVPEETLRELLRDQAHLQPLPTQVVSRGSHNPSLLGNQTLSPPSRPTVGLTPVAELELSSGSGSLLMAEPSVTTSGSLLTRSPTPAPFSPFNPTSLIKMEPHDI
Sequence of HSF1 (Q00613 whole entry): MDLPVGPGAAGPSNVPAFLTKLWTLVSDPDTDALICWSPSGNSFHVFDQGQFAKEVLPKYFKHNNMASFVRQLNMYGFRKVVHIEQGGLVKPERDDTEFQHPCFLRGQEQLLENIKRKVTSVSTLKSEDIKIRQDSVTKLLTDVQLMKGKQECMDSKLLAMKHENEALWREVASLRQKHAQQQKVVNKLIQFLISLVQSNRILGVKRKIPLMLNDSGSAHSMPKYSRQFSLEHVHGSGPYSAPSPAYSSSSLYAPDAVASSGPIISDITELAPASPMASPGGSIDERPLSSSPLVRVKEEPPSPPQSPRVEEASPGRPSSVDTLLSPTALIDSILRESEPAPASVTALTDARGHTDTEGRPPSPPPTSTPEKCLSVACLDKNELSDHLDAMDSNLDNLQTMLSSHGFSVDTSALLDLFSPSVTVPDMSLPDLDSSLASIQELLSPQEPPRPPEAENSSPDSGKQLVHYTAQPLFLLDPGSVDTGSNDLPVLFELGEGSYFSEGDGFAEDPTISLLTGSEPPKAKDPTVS
Sequence of ELF1 (P32519 whole entry): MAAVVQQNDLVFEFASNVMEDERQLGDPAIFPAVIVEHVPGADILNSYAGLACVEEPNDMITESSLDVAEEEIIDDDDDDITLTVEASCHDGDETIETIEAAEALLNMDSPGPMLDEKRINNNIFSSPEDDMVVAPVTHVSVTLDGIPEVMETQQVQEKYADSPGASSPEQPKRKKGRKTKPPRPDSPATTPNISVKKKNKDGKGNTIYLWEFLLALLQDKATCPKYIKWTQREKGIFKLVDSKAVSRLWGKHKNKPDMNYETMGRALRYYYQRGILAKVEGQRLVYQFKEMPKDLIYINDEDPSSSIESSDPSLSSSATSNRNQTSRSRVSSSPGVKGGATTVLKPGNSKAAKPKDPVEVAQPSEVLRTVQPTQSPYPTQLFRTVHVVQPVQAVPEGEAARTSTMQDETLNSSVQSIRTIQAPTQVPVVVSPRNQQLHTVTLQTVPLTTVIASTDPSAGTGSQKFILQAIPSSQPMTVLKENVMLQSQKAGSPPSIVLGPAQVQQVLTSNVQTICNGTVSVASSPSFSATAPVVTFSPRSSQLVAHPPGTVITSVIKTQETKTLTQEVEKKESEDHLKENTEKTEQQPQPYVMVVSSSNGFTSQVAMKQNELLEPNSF
Sequence of CRX (O43186 whole entry): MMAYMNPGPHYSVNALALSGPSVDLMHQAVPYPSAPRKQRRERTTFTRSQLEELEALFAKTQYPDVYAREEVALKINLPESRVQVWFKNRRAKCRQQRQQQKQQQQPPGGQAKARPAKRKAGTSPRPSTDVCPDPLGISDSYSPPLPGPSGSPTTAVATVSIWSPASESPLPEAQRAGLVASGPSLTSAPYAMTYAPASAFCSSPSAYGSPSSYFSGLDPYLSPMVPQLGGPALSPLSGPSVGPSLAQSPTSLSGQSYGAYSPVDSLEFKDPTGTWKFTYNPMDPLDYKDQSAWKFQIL
Sequence of ETV5 (P41161 whole entry): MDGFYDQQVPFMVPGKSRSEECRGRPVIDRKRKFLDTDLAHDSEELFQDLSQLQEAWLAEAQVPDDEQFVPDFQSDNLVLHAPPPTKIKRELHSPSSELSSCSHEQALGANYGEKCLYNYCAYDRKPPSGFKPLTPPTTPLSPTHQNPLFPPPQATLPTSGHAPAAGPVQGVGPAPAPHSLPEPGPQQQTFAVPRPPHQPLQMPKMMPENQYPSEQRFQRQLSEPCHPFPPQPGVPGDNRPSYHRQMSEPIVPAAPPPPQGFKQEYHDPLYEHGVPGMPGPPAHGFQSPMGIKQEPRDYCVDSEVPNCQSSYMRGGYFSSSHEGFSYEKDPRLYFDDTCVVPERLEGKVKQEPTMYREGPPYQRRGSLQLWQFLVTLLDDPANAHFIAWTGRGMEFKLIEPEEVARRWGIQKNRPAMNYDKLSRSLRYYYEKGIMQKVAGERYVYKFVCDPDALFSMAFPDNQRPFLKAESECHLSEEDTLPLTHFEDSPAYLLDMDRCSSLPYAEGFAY

CCTATT
binding signal (FLI1): 1.47 fold enrichment (6-mer frequency, TF over GST control)
binding signal (ELK1): 1.55 fold enrichment (6-mer frequency, TF over GST control)
binding signal (GABPA): 1.49 fold enrichment (6-mer frequency, TF over GST control)
binding signal (ERG): 1.53 fold enrichment (6-mer frequency, TF over GST control)
binding signal (ELF1): 1.56 fold enrichment (6-mer frequency, TF over GST control)
binding signal (EHF): 1.64 fold enrichment (6-mer frequency, TF over GST control)
binding signal (SPI1): 1.55 fold enrichment (6-mer frequency, TF over GST control)
binding signal (SPIB): 1.44 fold enrichment (6-mer frequency, TF over GST control)
binding signal (ELK3): 1.4 fold enrichment (6-mer frequency, TF over GST control)
binding signal (FEV): 1.39 fold enrichment (6-mer frequency, TF over GST control)
binding signal (ETV5): 1.51 fold enrichment (6-mer frequency, TF over GST control)
binding signal (HSF1): 1.43 fold enrichment (6-mer frequency, TF over GST control)
binding signal (SPIC): 1.46 fold enrichment (6-mer frequency, TF over GST control)
binding signal (ELF4): 1.44 fold enrichment (6-mer frequency, TF over GST control)
binding signal (ELK4): 1.37 fold enrichment (6-mer frequency, TF over GST control)
binding signal (ETV2): 1.46 fold enrichment (6-mer frequency, TF over GST control)
binding signal (ELF3): 1.54 fold enrichment (6-mer frequency, TF over GST control)
binding signal (CRX): 1.67 fold enrichment (6-mer frequency, TF over GST control)
binding signal (ETV1): 1.55 fold enrichment (6-mer frequency, TF over GST control)
